Measured values reported in ChEMBL document CHEMBL3988442, “University of Dundee, Small-Polar-MMV Screening Library” (2021).
For some of these results: Potency and affinity values are given separately.

Tests used:
Parameters in all cases: scale not given: direction of the effect not stated beside the values
[1] = target: Protein translocase subunit SecA (Escherichia coli (strain K12)) (UniProt P10408); experiment: Assay to Identify E. coli SecA ATPase Inhibitors; format: functional; conditions: 30 µM
[2] = target: T1, Ubiquitin-activating enzyme e1, putative (Leishmania donovani (strain BPK282A1)) (UniProt E9BSI1); experiment: Leishmania donovani Ubiquitin Activating Enzyme (LdE1); format: functional; conditions: 30 µM
T1 sequence (whole entry): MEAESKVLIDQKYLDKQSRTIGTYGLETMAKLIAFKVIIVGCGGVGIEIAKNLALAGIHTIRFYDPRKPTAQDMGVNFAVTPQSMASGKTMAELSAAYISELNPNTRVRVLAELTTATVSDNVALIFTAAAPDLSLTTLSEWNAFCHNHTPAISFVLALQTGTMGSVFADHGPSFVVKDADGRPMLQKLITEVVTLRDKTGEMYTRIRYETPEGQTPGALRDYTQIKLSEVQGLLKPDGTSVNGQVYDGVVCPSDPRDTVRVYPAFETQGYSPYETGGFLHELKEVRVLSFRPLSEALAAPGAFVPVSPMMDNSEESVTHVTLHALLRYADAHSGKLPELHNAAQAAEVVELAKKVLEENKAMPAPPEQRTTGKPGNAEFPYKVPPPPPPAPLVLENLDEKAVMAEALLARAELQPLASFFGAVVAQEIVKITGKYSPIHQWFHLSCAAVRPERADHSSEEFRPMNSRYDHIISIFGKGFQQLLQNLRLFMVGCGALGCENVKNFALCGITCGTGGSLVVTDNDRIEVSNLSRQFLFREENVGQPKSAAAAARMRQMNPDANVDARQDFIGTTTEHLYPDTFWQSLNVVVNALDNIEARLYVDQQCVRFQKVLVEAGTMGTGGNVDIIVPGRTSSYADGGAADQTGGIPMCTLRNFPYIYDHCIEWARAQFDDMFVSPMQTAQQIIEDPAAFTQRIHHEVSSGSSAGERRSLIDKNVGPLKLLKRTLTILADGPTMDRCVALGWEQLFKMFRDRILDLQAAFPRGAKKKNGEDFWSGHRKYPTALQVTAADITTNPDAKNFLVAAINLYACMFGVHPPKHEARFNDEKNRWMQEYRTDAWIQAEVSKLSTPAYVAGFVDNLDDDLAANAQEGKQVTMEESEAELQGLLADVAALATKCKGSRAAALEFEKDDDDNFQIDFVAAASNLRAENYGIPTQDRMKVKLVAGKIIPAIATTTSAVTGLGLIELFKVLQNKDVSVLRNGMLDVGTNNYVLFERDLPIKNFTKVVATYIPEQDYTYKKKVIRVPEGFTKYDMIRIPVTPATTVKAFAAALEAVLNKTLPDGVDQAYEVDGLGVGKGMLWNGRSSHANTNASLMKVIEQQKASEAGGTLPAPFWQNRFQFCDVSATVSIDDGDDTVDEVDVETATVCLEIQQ

[3] = target: AMP-activated protein kinase, AMPK (Homo sapiens) (UniProt P54646+O43741+P54619+Q9UGJ0+Q9Y478+Q13131+Q9UGI9); experiment: AMP-dependent Kinase enzyme assay. An in vitro enzyme assay that detects ADP turnover that is directly proportional to AMPK activity. This uses naive AMPK that is activated during the assay with MK-8722; format: functional; conditions: 30 µM
[4] = target: Sialic acid-binding Ig-like lectin 9 (Homo sapiens) (UniProt Q9Y336); experiment: Hs-Siglec9 ALPHAscreen SOP 20170721; conditions: 10 µM
Trypanosoma cruzi = experiment: Trypanosoma cruzi phosphomannomutase and mannose-1-phosphate guanylyltransferase assay; format: functional; conditions: 10 µM
[5] = target: T2, Arginase-2, mitochondrial (Homo sapiens) (UniProt P78540); experiment: in vitro enzyme assay to detect the production of urea directly proportional to the activity of Arginase II; format: functional; conditions: 33.3 µM; note: in the data most compounds retested in dose-response had high values
T2 sequence (whole entry): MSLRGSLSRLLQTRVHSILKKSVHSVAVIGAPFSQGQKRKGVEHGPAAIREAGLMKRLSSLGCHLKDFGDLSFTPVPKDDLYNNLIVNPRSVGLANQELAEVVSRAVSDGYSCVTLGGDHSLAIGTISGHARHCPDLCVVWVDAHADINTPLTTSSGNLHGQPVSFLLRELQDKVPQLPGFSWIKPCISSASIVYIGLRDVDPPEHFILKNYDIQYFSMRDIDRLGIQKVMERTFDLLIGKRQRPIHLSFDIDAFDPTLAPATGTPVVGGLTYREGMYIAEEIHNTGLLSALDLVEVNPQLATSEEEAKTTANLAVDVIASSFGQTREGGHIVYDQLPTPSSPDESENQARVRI

[6] = target: T3, Proteasome subunit beta (Trypanosoma cruzi) (UniProt O96673); experiment: Trypanosoma cruzi proteasome chymotrypsin-like activity (TcProtChymo) assay.; note: in the data most compounds retested in dose-response had high values; format: functional; conditions: 9.37 µM
T3 sequence (whole entry): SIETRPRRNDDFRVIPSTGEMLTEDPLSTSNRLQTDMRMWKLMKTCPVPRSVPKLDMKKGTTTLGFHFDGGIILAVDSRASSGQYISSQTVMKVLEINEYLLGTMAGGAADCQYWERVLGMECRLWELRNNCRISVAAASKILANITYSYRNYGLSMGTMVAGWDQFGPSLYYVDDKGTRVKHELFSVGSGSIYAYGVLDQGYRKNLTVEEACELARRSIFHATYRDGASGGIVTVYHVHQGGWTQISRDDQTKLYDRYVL

Homo sapiens = species on record: Homo sapiens; experiment: To identify inhibition of the IFN signalling (Jak-Stat) pathway via expression of an eGFP reporter gene under the control of an IFN-stimulated response element (ISRE) containing MxA promoter.; format: functional; conditions: 30 µM
[7] = target: T4, Tyrosyl-tRNA synthetase, putative (Trypanosoma cruzi (strain CL Brener)) (UniProt Q4DSP6); experiment: Trypanosoma cruzi tyrosyl tRNA synthetase (TcYRS) _High Tyrosine SOP; format: functional; conditions: 30 µM; note: in the data most compounds retested in dose-response had high values
T4 sequence (whole entry): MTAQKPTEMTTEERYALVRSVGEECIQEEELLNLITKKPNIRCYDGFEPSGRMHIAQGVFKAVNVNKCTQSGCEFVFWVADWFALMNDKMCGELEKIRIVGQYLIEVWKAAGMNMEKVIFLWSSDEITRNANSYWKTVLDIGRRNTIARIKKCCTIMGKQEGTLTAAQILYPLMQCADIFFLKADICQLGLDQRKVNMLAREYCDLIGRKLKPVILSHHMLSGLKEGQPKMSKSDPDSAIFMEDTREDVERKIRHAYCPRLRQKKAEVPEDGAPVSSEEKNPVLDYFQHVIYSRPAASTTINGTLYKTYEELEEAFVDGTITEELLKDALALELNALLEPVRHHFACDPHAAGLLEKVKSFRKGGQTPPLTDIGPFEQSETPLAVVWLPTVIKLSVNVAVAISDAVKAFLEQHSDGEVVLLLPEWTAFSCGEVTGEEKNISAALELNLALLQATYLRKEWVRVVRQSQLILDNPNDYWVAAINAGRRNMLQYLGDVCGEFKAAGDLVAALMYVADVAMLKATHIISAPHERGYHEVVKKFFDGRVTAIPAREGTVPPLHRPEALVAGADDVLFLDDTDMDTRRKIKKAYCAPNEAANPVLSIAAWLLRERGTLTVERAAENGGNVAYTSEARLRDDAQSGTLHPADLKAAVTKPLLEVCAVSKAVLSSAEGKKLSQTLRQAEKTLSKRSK

[8] = target: T4, Tyrosyl-tRNA synthetase, putative (Trypanosoma cruzi (strain CL Brener)); experiment: Trypanosoma cruzi tyrosyl tRNA synthetase (TcYRS) SOP; format: functional; conditions: 30 µM
[9] = target: Chromo domain-containing protein 1 (Saccharomyces cerevisiae (strain ATCC 204508 / S288c) (Baker's yeast)) (UniProt P32657); experiment: ScCHD-1 Enzyme Inhibition Assay; format: functional; conditions: 30 µM; note: in the data most compounds retested in dose-response had high values
Chain of Chromo domain-containing protein 1 (Saccharomyces cerevisiae (strain ATCC 204508 / S288c) (Baker's yeast)) (P32657 whole entry, the tested form may be a part): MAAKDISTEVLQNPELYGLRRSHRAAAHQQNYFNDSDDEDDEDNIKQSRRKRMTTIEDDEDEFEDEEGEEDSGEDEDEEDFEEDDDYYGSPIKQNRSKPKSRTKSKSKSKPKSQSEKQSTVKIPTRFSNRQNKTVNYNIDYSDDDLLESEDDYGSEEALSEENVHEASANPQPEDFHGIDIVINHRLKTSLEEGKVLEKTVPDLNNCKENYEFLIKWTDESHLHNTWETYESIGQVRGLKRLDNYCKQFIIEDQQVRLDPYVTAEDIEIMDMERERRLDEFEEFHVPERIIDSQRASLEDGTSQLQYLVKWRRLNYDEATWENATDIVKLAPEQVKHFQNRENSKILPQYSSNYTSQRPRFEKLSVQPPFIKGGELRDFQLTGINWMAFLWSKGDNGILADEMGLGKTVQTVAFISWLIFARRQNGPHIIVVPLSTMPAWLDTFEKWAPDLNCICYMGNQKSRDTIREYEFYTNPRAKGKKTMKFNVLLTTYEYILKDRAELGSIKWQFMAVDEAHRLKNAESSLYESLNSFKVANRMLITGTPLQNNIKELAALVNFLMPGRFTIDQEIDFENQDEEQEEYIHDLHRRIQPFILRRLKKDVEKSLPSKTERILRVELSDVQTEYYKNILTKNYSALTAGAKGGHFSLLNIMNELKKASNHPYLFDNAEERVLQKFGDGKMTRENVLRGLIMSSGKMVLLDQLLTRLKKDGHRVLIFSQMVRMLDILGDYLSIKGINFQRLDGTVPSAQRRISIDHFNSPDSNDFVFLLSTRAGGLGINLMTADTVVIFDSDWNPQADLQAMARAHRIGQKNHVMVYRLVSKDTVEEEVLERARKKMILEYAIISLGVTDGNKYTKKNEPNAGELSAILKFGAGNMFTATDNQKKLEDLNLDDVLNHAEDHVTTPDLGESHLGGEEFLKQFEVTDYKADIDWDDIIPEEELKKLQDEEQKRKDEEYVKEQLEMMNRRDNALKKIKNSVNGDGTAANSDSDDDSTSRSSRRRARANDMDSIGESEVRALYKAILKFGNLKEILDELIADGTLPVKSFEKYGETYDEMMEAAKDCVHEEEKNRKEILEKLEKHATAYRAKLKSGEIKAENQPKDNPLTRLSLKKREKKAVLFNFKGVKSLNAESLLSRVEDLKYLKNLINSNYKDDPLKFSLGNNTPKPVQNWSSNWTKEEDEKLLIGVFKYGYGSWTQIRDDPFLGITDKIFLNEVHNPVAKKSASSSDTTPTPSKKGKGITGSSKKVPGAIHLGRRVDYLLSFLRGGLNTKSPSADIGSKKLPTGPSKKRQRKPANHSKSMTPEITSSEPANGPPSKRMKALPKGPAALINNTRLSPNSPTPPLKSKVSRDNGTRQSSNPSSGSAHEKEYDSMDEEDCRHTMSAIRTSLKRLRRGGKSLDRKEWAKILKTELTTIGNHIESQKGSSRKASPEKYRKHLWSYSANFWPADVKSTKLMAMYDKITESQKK

Chain of Protein translocase subunit SecA (Escherichia coli (strain K12)) (P10408 whole entry): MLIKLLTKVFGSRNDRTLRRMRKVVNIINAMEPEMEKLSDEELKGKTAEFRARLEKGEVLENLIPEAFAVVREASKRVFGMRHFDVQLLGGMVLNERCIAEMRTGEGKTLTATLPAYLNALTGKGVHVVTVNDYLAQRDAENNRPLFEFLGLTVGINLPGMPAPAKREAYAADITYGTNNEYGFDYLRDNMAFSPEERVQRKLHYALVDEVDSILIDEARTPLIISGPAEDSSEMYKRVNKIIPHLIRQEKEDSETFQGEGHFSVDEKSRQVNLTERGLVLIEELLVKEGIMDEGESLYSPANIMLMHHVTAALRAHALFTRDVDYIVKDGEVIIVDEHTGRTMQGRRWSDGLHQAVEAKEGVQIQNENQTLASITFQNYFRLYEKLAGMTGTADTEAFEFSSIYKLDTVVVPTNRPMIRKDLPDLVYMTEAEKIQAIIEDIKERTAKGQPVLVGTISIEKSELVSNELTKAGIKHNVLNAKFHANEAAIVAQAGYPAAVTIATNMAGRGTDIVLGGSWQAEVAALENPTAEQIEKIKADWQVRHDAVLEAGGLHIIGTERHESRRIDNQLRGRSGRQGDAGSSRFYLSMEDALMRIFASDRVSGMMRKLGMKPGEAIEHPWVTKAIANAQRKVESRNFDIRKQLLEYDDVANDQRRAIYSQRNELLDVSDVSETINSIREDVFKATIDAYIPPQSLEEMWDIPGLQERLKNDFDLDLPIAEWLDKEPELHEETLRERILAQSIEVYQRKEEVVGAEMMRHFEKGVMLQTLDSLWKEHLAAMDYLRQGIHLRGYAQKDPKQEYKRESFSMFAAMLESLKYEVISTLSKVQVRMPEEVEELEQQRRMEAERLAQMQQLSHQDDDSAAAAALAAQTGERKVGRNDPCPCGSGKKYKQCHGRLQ
Chain of Sialic acid-binding Ig-like lectin 9 (Homo sapiens) (Q9Y336 whole entry): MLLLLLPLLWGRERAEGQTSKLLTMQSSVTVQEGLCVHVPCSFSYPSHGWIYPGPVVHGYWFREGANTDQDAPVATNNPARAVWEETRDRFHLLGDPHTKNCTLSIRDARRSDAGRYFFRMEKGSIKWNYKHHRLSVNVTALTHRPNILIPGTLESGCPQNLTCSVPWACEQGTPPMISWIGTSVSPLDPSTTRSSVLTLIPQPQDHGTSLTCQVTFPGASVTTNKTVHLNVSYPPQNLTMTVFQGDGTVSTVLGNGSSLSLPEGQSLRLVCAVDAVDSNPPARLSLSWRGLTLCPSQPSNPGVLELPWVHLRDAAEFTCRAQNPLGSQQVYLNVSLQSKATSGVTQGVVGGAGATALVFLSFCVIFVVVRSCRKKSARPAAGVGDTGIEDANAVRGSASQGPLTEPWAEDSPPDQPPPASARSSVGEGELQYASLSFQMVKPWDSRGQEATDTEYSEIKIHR

| Structure (SMILES) | Percent Effect [1] | Percent Effect [2] | Percent Effect [3] | Percent Effect [4] | Percent Effect (Trypanosoma cruzi) | Percent Effect [5] | Percent Effect [6] | Percent Effect (Homo sapiens) | Percent Effect [7] | Percent Effect [8] | Percent Effect [9] |
| --- | --- | --- | --- | --- | --- | --- | --- | --- | --- | --- | --- |
| CCOc1cc(C)nc(N2CCN(C(=O)CC)CC2)n1 | -4.4% | 5.41% | 144% | 10.3% | 0.836% | 0.924% | -14.4% | 17.8% | 6.93% | 6.1% | 7.75% |
| Cc1noc(C)c1CNC(=O)c1ccc(NC2CC2)nc1 | -5.61% | 5.26% | -12.2% | 12.7% | 7.94% | -2.52% | -0.0846% | 3.38% | 7.39% | 25.9% | -5.7% |
| Cn1cc(N2CC3(CCN(Cc4cccs4)CC3)OCC2=O)cn1 | -0.959% | -2.74% | -1.55% | 15.7% | 2.38% | 3.19% | 3.68% | 2.59% | -14.6% | 8.64% | -2.76% |
| CC(C)(NCC(=O)NCC(F)(F)F)c1ccc2c(c1)OCCO2 | -1.45% | 13.5% | -7.25% | 1.31% | -4.06% | 17.2% | 16% | 5.37% | 1.48% | 18.5% | -4.3% |
| Cc1cc(C2CCCN2C(=O)NCc2cccc(F)c2)on1 (stereo not given) | -3.25% | 8% | -2.75% | 0.538% | -1.07% | 1.56% | 16.2% | 10.1% | 8.2% | 13.6% | -5.2% |
| Cc1nc[nH]c1CN(C)CC1CCCN(CCc2ccc(Cl)cc2)C1 (stereo not given) | 0.978% | -5.48% | 4.19% | 6.4% | 4.11% | 10.4% | 5.32% | 61.3% | 9.68% | 2.5% | -4.79% |
| Cc1cccc(C(=O)Nc2ccc(OC3CCN(C)CC3)cc2)c1 | -3.56% | 7.79% | 6.98% | 12% | 7.57% | 22.1% | 7.82% | -1.95% | 5.38% | 13.6% | -8.12% |
| O=C(NCc1ccccn1)[C@H]1COC[C@H]2CN(Cc3ccoc3)C[C@H]21 | -2.43% | 2.7% | 6.89% | -1.93% | -6.16% | 2.87% | 20.3% | -4.49% | 5.41% | 7.69% | -5.52% |
| COCCCN1CCc2cncnc2C1 | -2.65% | 5.06% | -237% | 6.45% | 9.35% | 2.66% | 8.27% | -13.7% | 5.42% | 8.86% | -6.93% |
| COc1ccc(-c2nnc(SC(C)C(=O)NC3CC3)[nH]2)c(OC)c1 (stereo not given) | -8.04% | 15.8% | 1.94% | -2.88% | 2.63% | -2.37% | 13.3% | 71.7% | 6.38% | 18.2% | -7.11% |
| Cc1nc(CN2C[C@@H]3CN(C(=O)c4cnccn4)C[C@@H]3C2)cs1 | -1.57% | 5.48% | 0.106% | 5.75% | -1.79% | -2.79% | 7.45% | 7.67% | 5.21% | 16.1% | -3.57% |
| Cc1noc([C@@]23CCO[C@@H]2CCN(CC2CCOCC2)C3)n1 | 2.95% | 8% | 7.01% | 4.21% | -6.76% | -51.4% | 9.91% | 2.92% | 8.33% | 20% | -7.02% |
| CCn1nc(C)c2nc(C(C)C)nc(NCCCO)c21 | -2.47% | 12% | 4.47% | 13.2% | 1.97% | 0.176% | 12.6% | 33.7% | 4.23% | 12.8% | -6.99% |
| CCc1nccn1C1CCCN(C(=O)c2ccc3[nH]cnc3c2)C1 (stereo not given) | -7.22% | 2.63% | 2.64% | 2.2% | 5.36% | 1.18% | 9.3% | 7.56% | 8.51% | 10.4% | -0.611% |
| CCC1CN(CC(=O)N2CCC2)CCN1CCOC (stereo not given) | -2.71% | 13.5% | -12.7% | 13.2% | 3.49% | -8.82% | 7.03% | 1.78% | 8.37% | 28.4% | -9.71% |
| Cc1cnn(CC2CCCCN2C(=O)c2ccc3nnc(C)n3c2)c1 (stereo not given) | 3.48% | 13% | -0.0421% | -9.14% | -4.6% | -1.9% | 15.9% | 21% | 5.71% | 18.8% | -5.8% |
| O=C(CCn1cncn1)NC1(c2cccc(Br)c2)CCC1 | -3.55% | 20.8% | 1.67% | 13.7% | 3.44% | 1.38% | 10.5% | -1.82% | 3.23% | 16.1% | -9.17% |
| CS(=O)(=O)NC1CCN(C(=O)NCCNc2ccccn2)CC1 | -6.26% | 10.8% | 0.725% | -1.36% | -10.7% | 3.14% | 4.85% | 14.7% | -0.99% | 1.22% | -1.89% |
| Cc1n[nH]c(C2CN(C(=O)c3ccco3)CCO2)n1 (stereo not given) | -4.76% | 2.63% | 7.87% | 3.79% | 1.07% | 0% | 4.51% | 25.8% | 6.38% | 7.79% | -0.969% |
| CSc1ccc(CNC(c2ccccc2)c2nccn2C)cc1 (stereo not given) | -5.49% | 21.6% | -4% | 8.74% | 7.71% | -2.77% | 11.1% | 24.1% | 10.9% | 30.5% | -6.68% |
